# PubChem BioAssay (EPA / NIEHS)
# The source made the active and inactive calls. Rule for the calls: active = hit-call score of the fitted dose curve at least 0.9, where 1 is the maximum; inactive = score below 0.9.
# Experiment: BSK_3C_Vis: BioMAP Diversity Plus: 3C Assay for Morphology Visualization (AID 2283025);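 note: fitted both ways so gain or loss versus DMSO counts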;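 for AC50: light microscopy image of cell morphology used as background control; cells imaged 24 h after dosing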
# Settings: primary human endothelial cells (HUVEC)
# Procedure, shortened: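 Chemicals were added to primary human umbilical vein endothelium, cells were incubated 24 h, and morphology was then visualized by light microscopy. Gain or loss of signal was fitted bidirectionally relative to DMSO.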
Structure (SMILES),outcome,AC50
CS(=O)(=O)c1ccc([C@@H](C[C@H]2CCC(=O)C2)C(=O)Nc2cnccn2)cc1Cl,inactive,–
O=C(O)CN(CC(=O)O)CC(=O)O,inactive,–
CC1(C)C(=O)NC(=O)N1CO,inactive,–
CC(C)c1cccc(C(C)C)c1NC(=O)NS(=O)(=O)c1cc(C(C)(C)O)co1,inactive,–
CCCC(=O)O,inactive,–
C=CCCCCCCCCCCCC,inactive,–
CCCCC(CC)COP(=O)(OCC(CC)CCCC)OCC(CC)CCCC (stereo not drawn),–,13.7 µM (active)
NC1CCCCC1,inactive,–
CC(=O)CC(c1ccccc1)c1c(O)c2ccccc2oc1=O (stereo not drawn),inactive,–
C=CCc1ccc(OC)c(OC)c1,inactive,–
CC(C)OC(=O)C(C)(C)Oc1ccc(C(=O)c2ccc(Cl)cc2)cc1,–,39 µM (active)
CCCCCCCCCC[N+](C)(C)[O-],inactive,–
CCCCCCCC(=O)OC,inactive,–
Oc1ccc(O)cc1,inactive,–
CSc1ccc(Oc2ccc(S(N)(=O)=O)cc2CN(C)C)cc1C,–,39 µM (active)
CCc1cc(C2=C(C(=O)O)N(c3ccccc3C(F)(F)F)S(=O)(=O)c3ccccc32)cc2c1OCO2,inactive,–
NCCOCCOCCN,inactive,–
S=c1[nH]c2ccccc2s1,inactive,–
O=C(N[C@@H](c1ccccc1)[C@@H]1CCCCN1)c1cccc(C(F)(F)F)c1Cl,–,13.7 µM (active)
O=C1CCCCC1,inactive,–
Cc1ccc(C(C)(C)C)c(O)c1,inactive,–
CCN(CC)CCOc1ccc(C(=C(Cl)c2ccccc2)c2ccccc2)cc1,–,6.1 µM (active)
CC(=O)[C@@]1(O)CC[C@H]2[C@@H]3CCC4=CC(=O)CC[C@]4(C)[C@H]3CC[C@@]21C,inactive,–
